Molecules are shown by their SMILES. The whole screen tested about 390,000 compounds, of which about 2,200 (0.56%) were called active. Roughly 3% stayed inconclusive and do not appear here. Calls follow the shape of the dose curve; as a rule, active = well fitted inhibition curve with a large enough effect; inconclusive = small, poorly fitted or top-dose-only effect; inactive = no such curve, though single readings can be large or run the other way. What follows is part of a selection rich in actives, with near analogues and random picks from the rest. Entries that show only a call come without a potency.
Potency is read from the fitted curve at half-maximal effect.

Chromobox protein homolog 1 (Homo sapiens), sequence (P83916 whole entry, looked up): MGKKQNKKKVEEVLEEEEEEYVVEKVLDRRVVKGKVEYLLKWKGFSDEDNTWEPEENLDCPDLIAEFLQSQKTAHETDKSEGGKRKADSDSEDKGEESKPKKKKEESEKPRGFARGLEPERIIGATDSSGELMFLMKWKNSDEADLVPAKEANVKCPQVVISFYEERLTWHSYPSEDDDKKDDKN

The assay addresses Chromobox protein homolog 1 (Homo sapiens) (UniProt P83916). Description: HTS for Inhibitors of HP1-beta Chromodomain Interactions with Methylated Histone Tails. Also: nearly all actives have a fitted effect of over 70% in size. As to conditions: AlphaScreen HP1-beta / biotin-H3K9me3 peptide binding; series mostly up to 114 µM. A digest of the protocol:
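Compound inhibition of the preformed complex between 50 nM HP1-beta and 50 nM biotinylated H3K9me3 peptide was read by AlphaScreen. Buffer was PBS pH 7.4 with 0.01% Tween-20. Incubations ran 30 min at room temperature, with 10 ug/mL donor/acceptor beads.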
A general note: In Alpha technology, singlet oxygen from a donor bead excites a nearby acceptor bead.
As to `COc1ccc(C2=NC3(CCCCC3)N(CC(=O)Nc3ccc(C(C)C)cc3)C2=O)cc1`, the Potency result was “inactive”.
Under `O=C(NC(=S)Nc1ncccn1)c1ccccc1Br` stands “inactive”; under `O=C(CN1CCN(c2ccc(O)cc2)CC1)Nc1ccc(-c2ccccc2)cc1`, 79.4 µM (active).
With `COc1cc(/C=C/C(=O)OCC(=O)Nc2cccc(Oc3ccccc3)c2)ccc1O`, the Potency result was “inactive”.
Take `Cc1ccc(-c2nc(S(=O)(=O)c3ccc(C)cc3)c(N3CCCCCC3)o2)cc1`: the Potency entry is “inactive”.
Under `CC/C=C/C(=O)N1CC2(CC(c3cccc(NC(=O)CC)c3)=NO2)C[C@H]1C(N)=O` (stereo partly specified) stands “inactive”; under `CCN(CC)c1cc(NC2CCCCC2)c2c3c(onc13)-c1ccccc1C2=O`, 7.94 µM (active).
For `O=c1cc(-c2ccccc2)n2c(SCc3ccccc3)nnc2[nH]1` the value was “inactive”; for `CCCN1CCN(CCCNC(=O)Cn2nc(CC)n3c(cc4occc43)c2=O)CC1`, “inactive”.
For `O=C(CSc1nc(-c2cccc(F)c2)[nH]c1-c1ccccc1)Nc1ccc2c(c1)OCO2` the value was “inactive”; for `O=C(O)C1CCN(c2ccc([N+](=O)[O-])cc2[N+](=O)[O-])CC1`, “inactive”; for `CCOC(=O)c1cc2c(=O)n3ccccc3nc2n(CC2CCCO2)c1=NC(=O)c1ccccc1F` (stereo unspecified), “inactive”.
Take `COc1ccc(N2CCN(S(=O)(=O)c3cc(Br)cnc3N)CC2)cc1`: the Potency result was “inactive”.
In the case of `O=C(Nc1ccccc1Br)c1cc(CN2CCCC2)on1`, the Potency result is “inactive”.
Under `Cc1cc2nn(-c3ccc(Cl)cc3)nc2cc1NC(=O)C(C)C` stands “inactive”; under `CC1(C)C/C(=N/Nc2ccc([N+](=O)[O-])cc2[N+](=O)[O-])C(C)(C)O1`, “inactive”.
Under `COc1ccc(N2C(=O)/C(=C\c3ccco3)N=C2SCC(N)=O)cc1Cl` stands “inactive”.
For `O=S(=O)(NCCS(=O)(=O)N1CCN(c2ccccc2)CC1)c1ccc(Cl)cc1` the value was “inactive”.
Take `CCCCN1C(=O)/C(=C(/C#N)C(N)=O)c2ccccc21`: the Potency entry is “inactive”.
For `Cc1cc(C)cc(OC(C)C(=O)Nc2nc3c(s2)CCCC3)c1` (stereo unspecified) the value was “inactive”.
For `FC(F)(F)C1CCCN(c2nsc3ccccc23)C1` (stereo unspecified) the value was 3.16 µM (active).
Under `CCOc1ccc(N(Cc2ccccc2)C(=O)c2nc(SCC)ncc2Cl)cc1` stands “inactive”; under `Fc1ccc(C(Nc2ccc(Cl)c(C(F)(F)F)c2)c2nnc(-c3ccccc3)o2)cc1` (stereo unspecified), “inactive”; under `O=C(O)c1ccccc1N=N/C(=N/Nc1cc(S(=O)(=O)O)ccc1O)c1ccccc1`, 10 µM (active).
In the case of `Cc1cc2c(cc3c(SCc4cccc(Cl)c4)nnc(C)n32)o1`, the Potency entry is “inactive”.
For the compound `COC(=O)c1scc(-c2ccc(C)cc2)c1S(=O)(=O)Nc1cc(Cl)c(OC)cc1OC`, the Potency result is “inactive”.
Consider `COc1ccc(C(=O)Nc2nonc2-c2ccc(OC)c(OC)c2)cc1Cl`, for which the Potency result was “inactive”.
Under `CC(C)Cn1c(=O)c2ccccc2n2c(-c3cccc(Cl)c3)nnc12` stands “inactive”; under `CCOC(=O)c1c(C)oc2nc(C)nc(Nc3ccc(CC)cc3)c12`, “inactive”.
For `Cc1cc(C)c(C=NNc2nc3c([nH]2)c(=O)n(C)c(=O)n3C)c(C)c1` the value was “inactive”; for `O=C(NCC1CC1)C1(C(F)(F)F)C/C(=C\CCO)CCCO1` (stereo unspecified), “inactive”.
Under `CC(=O)N1CC[n+]2c(-c3ccc([N+](=O)[O-])cc3)csc21` stands 10 µM (active); under `CC(C)(C)c1ccc(/C=C/C(=O)NC2CCS(=O)(=O)C2)cc1` (stereo unspecified), “inactive”; under `CN(C)c1ccc(C(CC(=O)O)C(=O)O)cc1` (stereo unspecified), “inactive”.
For `Cc1ccc2nc(COc3cccc(NC(=O)c4cccc(Cl)c4)c3)cc(=O)n2c1`, the Potency entry is “inactive”.
For `CC(=O)Nc1ccc(S(=O)(=O)N2N=NC3C2C2CC4C3(CN(C(=O)OC(C)(C)C)S4(=O)=O)O2)cc1` (stereo unspecified), the Potency entry is “inactive”.
For `COc1cccc(C(=O)CC(=O)C(=O)Nc2ccc([N+](=O)[O-])cc2C)c1`, the Potency result is “inactive”.
Under `COc1ccc(S(=O)(=O)Nc2cccc3cccnc23)c(N)c1` stands “inactive”; under `COc1ccc(Cl)cc1NC(=O)CSc1nc(-c2cccs2)cc(C(F)(F)F)n1`, “inactive”.
Under `Cc1cc(F)ccc1NC(=S)NCCc1ccccc1` stands “inactive”; under `CCOc1ccc(-n2c(N)c(C(=O)NCC3CCCO3)sc2=S)cc1` (stereo unspecified), 17.8 µM (active); under `CCCCCCC1(C)NC(c2ccc3c(c2)OCO3)=CC(c2ccccc2O)N1` (stereo unspecified), “inactive”.
Under `COc1ccc(C2CC(O)(c3ccccc3)Oc3cc(C)cc(C)c32)cc1` (stereo unspecified) stands “inactive”; under `CC(C)c1ccc(NS(=O)(=O)c2ccc3[nH]cc(C(=O)NC4CCCC4)c(=O)c3c2)cc1`, “inactive”; under `COCCCn1c(SCC(=O)Nc2ccccc2)nnc1-c1ccncc1`, “inactive”.
For `COc1ccc(S(=O)(=O)NNC(=O)Nc2ccc(C)cc2)c(OC)c1`, the Potency entry was “inactive”.
Under `COc1ccc(-c2cccc(NS(=O)(=O)c3cc(C)c(OC)c(C)c3C)c2)nn1` stands “inactive”; under `COc1ccc(N2CCN(C(=O)c3cccs3)CC2)cc1`, “inactive”; under `CC(C)Cn1c(=O)c2ccccc2n2c(CCC(=O)N3CCN(c4cccc(Cl)c4)CC3)nnc12`, “inactive”.
For `COc1ccc(/C=C2/C(=O)N(c3ccccc3)N=C2C)c(OC)c1` the value was 12.6 µM (active); for `COc1ccc(Br)cc1/C=N/Nc1ccc(S(=O)(=O)Nc2ccccc2C(=O)O)cc1[N+](=O)[O-]`, 22.4 µM (active).
Take `COC(=O)c1ccc(OC)c(Cn2c(=O)n(Cc3ccccc3)c(=O)c3c2c2cc(OC)ccc2n3C)c1`: the Potency entry is “inactive”.
Consider `CCC(=O)Nc1cccc(C(=O)OCc2cc(=O)n3nc(CC)sc3n2)c1`, for which the Potency entry is “inactive”.
As to `CC1(C)N=C(SCc2ccccc2Cl)c2ccccc2N1`, the Potency entry was “inactive”.
`COc1ccc(/C=C/c2noc(-c3ccccc3O)n2)cc1OC`: the Potency result was “inactive”.
Under `Cc1ccc(CNC(=O)CCc2c(C)nn(-c3ccc(N4CCCC4)nn3)c2C)cc1` stands “inactive”.
For `Cc1csc(Nc2ccc(Cl)cc2)[n+]1-c1ccc(Cl)cc1` the value was 17.8 µM (active); for `O=C(CCNC(=O)c1ccc([N+](=O)[O-])cc1)NC1CCCCC1`, “inactive”.
Turning to `Cc1ccc(Cn2cc(CCC(=O)NCc3ccc(OC(C)C)cc3)c3ccccc32)cc1`, the Potency result was “inactive”.
In the case of `CCc1c(C)sc(NC(=O)C2c3ccccc3Oc3ccccc32)c1C(=O)OC(C)C`, the Potency entry is “inactive”.
On to `CC1CCN(C(=O)c2ccc3c(c2)NC(=O)CN3)CC1`, for which the Potency result was “inactive”.
Under `Oc1ccc(CNc2ccccc2O)cc1` stands 50.1 µM (active).
Under `OCCN1CCOCCOCCN(CCO)CCN(CCO)CC1` stands “inactive”; under `CN(C)c1ccc(CSc2ccccc2)cc1`, 39.8 µM (active); under `COCCNc1ncnc2c1c(-c1ccccc1)cn2-c1ccc(C)c(Cl)c1`, “inactive”.
Under `CCN1/C(=C\c2ccc3ccccc3[n+]2CC)Sc2cc(C)ccc21` stands “inactive”; under `Cc1nc2c(c(C)nn2-c2ccccc2)c(C)c1CCC(=O)NCCc1ccc(Cl)cc1`, “inactive”; under `O=C(c1cccs1)c1cn(CCOc2ccc(Cl)cc2)c2ccccc12`, “inactive”.
In the case of `COc1ccc(C2/C=C\CN(Cc3ccco3)C(C)C(=O)N2Cc2ccc(F)cc2)cc1` (stereo unspecified), the Potency entry was “inactive”.
For `COc1ccc(N2CCN(Cc3ccc(Br)s3)CC2)cc1` the value was 17.8 µM (active); for `COc1ccc(-c2ccc(OC)c(C3C4C=CCC(C)C4C(=O)N3Cc3ccccc3)c2)cc1C` (stereo unspecified), “inactive”; for `Cc1cc(C)cc(NC(=O)c2cnc3sc(N4CCCC4)nn3c2=O)c1`, “inactive”.
Consider `Oc1ccc2ccccc2c1N=Nc1nccs1`, for which the Potency was 6.31 µM (active).
Turning to `O=C1Nc2ccc(Br)cc2/C1=N/N=C/C1=C(N2CCOCC2)C(=C\c2ccccc2)/CC1`, the Potency is 5.62 µM (active).
Under `COc1ccc(CCNc2ncnc3c2cnn3-c2ccc(C)cc2)cc1` stands “inactive”.
With `Cc1cccc(C)c1-n1ncc(C(=O)NCCCN2CCCCC2)c1C1CCN(C(=O)OC(C)(C)C)CC1`, the Potency result is “inactive”.
As for `CCOc1ccc(NC(=O)c2ncoc2-c2ccco2)cc1`, the Potency result is “inactive”.
For the compound `CC(C)OC(=O)c1cc(NC(=O)C2C3CCC(O3)C2C(=O)O)cc(C(=O)OC(C)C)c1` (stereo unspecified), the Potency entry was “inactive”.
Under `CCN1CCN(c2cc(C)c3cc(NC(=O)c4cc(Cl)ccc4OC)ccc3n2)CC1` stands “inactive”; under `COc1ccc(N2CCC(N3CCN(C)C(CCO)C3)CC2)cc1` (stereo unspecified), “inactive”; under `Cc1cccc(Nc2cc(C)nc(-n3nc(C)cc3C)n2)c1`, “inactive”.
Under `O=C(CCc1cn(Cc2ccc(F)cc2)c2ccccc12)NC1CCCCC1` stands “inactive”; under `CCOc1cccc2c1N[C@@H](c1ccc(C(=O)O)cc1)[C@H]1CC=C[C@@H]21`, 35.5 µM (active); under `CC(=O)Nc1ccc(S(=O)(=O)Nc2ccc(N3CCCCC3)cc2)cc1`, 20 µM (active).
On to `O=S(=O)(c1ccc(Cl)cc1)c1nnn2c1nc(NC1CCCC1)c1sccc12`, for which the Potency entry is “inactive”.
In the case of `COc1ccc(-c2nc(=N)sn2-c2ccccc2)cc1`, the Potency was 14.1 µM (active).
Under `O=C(C1CCC1)N1CCN(S(=O)(=O)c2ccc([N+](=O)[O-])cc2)CC1` stands “inactive”; under `CCc1cccc(C)c1Nc1c(-c2ccc(N(C)C)cc2)nc2ncccn12`, 17.8 µM (active).
Under `Cc1ccc(C(=O)CC2(O)C(=O)N(CCc3ccccc3)c3ccc(Br)cc32)cc1` (stereo unspecified) stands “inactive”; under `O=C1C(Cl)=C(Oc2ccccc2)C(=O)c2ccccc21`, 2 µM (active); under `COc1cc(NC(=O)c2cc3ccc4cccnc4c3[nH]2)cc(OC)c1OC`, “inactive”.
Regarding `CCN1CCN(c2ccc([N+](=O)[O-])cc2C(=O)c2ccc(Cl)cc2)CC1`, the Potency entry was “inactive”.
For the compound `Cc1cc(C)c(/C=C/c2onc(C)c2S(=O)(=O)N2CCC(C(=O)Nc3ccc(Cl)cc3C)CC2)c(C)c1`, the Potency entry is “inactive”.
Under `COc1ccccc1-c1cc(C(F)(F)F)nc(S(=O)(=O)CCCC(=O)Nc2ccc(F)cc2F)n1` stands “inactive”; under `COc1cccc(NCCC(=O)c2cccc([N+](=O)[O-])c2)c1`, 79.4 µM (active).
As for `CC(=O)Oc1ccc(C(C)=O)c2c1OCCO2`, the Potency result was “inactive”.
